HTT ATP protect – qHTS Multiplex Assay to Identify Dual Action Probes in a Cell Model of Huntington: Cytoprotection (ATP); Potency, µM (highest dose often 56.4 µM), for the others: cytoprotection (ATP increase), actives largely listed as activators; actives 0.14% (n = 230,000); AID 1471, 2008; PC12 HTT-Q103 induced, cytoprotection, ATP luminescence, 40 h; also: potency is read from the fitted curve at half-maximal effect; % of control where 0% means no effect; nearly all actives have a fitted effect of over 45% in size
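Stable PC12 Q103-GFP cells in serum-supplemented, phenol red-free DMEM; induction by tebufenozide at 100 nM final; compound dose series; cell viability quantified luminescently from ATP.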
HttQ103 aggreg – qHTS Multiplex Assay to Identify Dual Action Probes in a Cell Model of Huntington: Aggregate Formation (GFP); Potency, µM (top dose mostly 46.1 µM), for the others: at the highest dose activity change, negative = inhibition, actives largely listed as inhibitors; PC12 HttQ103-GFP aggregates, Acumen cytometry, 40 h; AID 1688, 2009; actives 1.1% (n = 220,000); also: potency is read from the fitted curve at half-maximal effect; % is scaled to controls: 0 for no effect and ±100 for the full control effect; nearly all actives have a fitted effect of over 60% in size
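PC12/HTTQ103-GFP, ecdysone-inducible; teb 100 nM; cpd qHTS titration; GFP aggregates read on laser cytometer, Ex 488/Em 500-530 nm.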
PNC assembly inh – High Content Assay for Compounds that inhibit the Assembly of the Perinucleolar Compartment; PC3M PTB-GFP, PNC prevalence imaging, 16 h; hits give low values; activity change (PNC), negative = inhibition, % at 10 µM; actives 3.1% (n = 140,000);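 active = readout at or below -70, meaning at least 70% loss of cells showing the perinucleolar compartment, a nuclear body marking cancer cells; inconclusive = readout between -30 and a set limit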;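 also: plate controls were DMSO wells for no effect and camptothecin positive control wells for full effect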
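Compounds are pinned in duplicate onto adhered PC3M cells stably expressing GFP-tagged PTB and incubated 16 h at 37 C. Cells are then fixed, nuclei stained with Hoechst, and PNC-positive cells counted.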
Active calls of the source: *; [ ] = remark or other dose. Shown is part of a subset that was picked to be rich in hits. Unless noted, calls follow the shape of the dose curve; as a rule, active = well fitted curve in the direction sought with a large enough effect; inconclusive = small, poorly fitted or top-dose-only effect, or another doubt; inactive = no such curve, though single readings can be large; an effect the other way counts as inactive or inconclusive.

For S=c1nc(-c2ccccc2Cl)n(Cc2cccnc2)c2c1CCCC2 the results were HttQ103 aggreg -6% and PNC assembly inh -88*.
For O=C1C(Cl)=C(Nc2ccc(O)cc2)C(=O)c2ccccc21 the results were HTT ATP protect -98%[10 µM] and HttQ103 aggreg inconclusive.
CC(C)(C)OC(=O)NCCCCCc1nnc(SCc2c(F)cccc2Cl)o1 was read as HTT ATP protect -21%[10 µM] and HttQ103 aggreg -21%[9.22 µM].
Screening CN(C)C(=O)COC(=O)c1ccccc1Nc1ccc(SC(F)F)cc1 returned HTT ATP protect -14%[10 µM], HttQ103 aggreg 5% and PNC assembly inh -105*.
Cn1cccc1/C=N/N1CCN(Cc2cccc3ccccc23)CC1 was read as HTT ATP protect 3%[10 µM] and HttQ103 aggreg 9%[9.22 µM].
Screening Cc1nnc(SCC(=O)NNC(=O)c2ccccc2)n1-c1ccccc1 returned HTT ATP protect 4%[10 µM], HttQ103 aggreg 7% and PNC assembly inh -84*.
`COc1ccc(OC)c(NC(=O)c2cc3c(Cl)nc4ccccc4c3s2)c1` gave HTT ATP protect 21%[10 µM], HttQ103 aggreg -20% and PNC assembly inh 50.
For Cc1ccc(-c2nnn(CC(=O)N(Cc3cccs3)C(C(=O)NC(C)(C)C)c3ccc(C)o3)n2)o1 (configuration not stated) the results were HTT ATP protect -23%[10 µM], HttQ103 aggreg 18% and PNC assembly inh 29.
For CCOC(=O)c1c(C)nc2ccccc2c1C the results were HTT ATP protect -11%, HttQ103 aggreg 15% and PNC assembly inh inconclusive.
c1ccc2[nH]c3cc4ncnc4cc3nc2c1 was read as HttQ103 aggreg inconclusive and PNC assembly inh -81*.
CC1=CC(=O)C=CC1(C)C(Cl)Cl (configuration not stated) was read as HTT ATP protect -16%, HttQ103 aggreg 22% and PNC assembly inh 91.
For CCc1ccc(NC(=S)Nc2ccc3cn[nH]c3c2)cc1 the results were HttQ103 aggreg 3% and PNC assembly inh 11.
O=C(OCc1cccc(F)c1)c1ccc2c(c1)-c1ccccc1C2=O was read as HTT ATP protect -13%, HttQ103 aggreg 9% and PNC assembly inh -18.
`COCCNC(=O)/C(C#N)=C/c1cc(C)n(C2CCCCC2)c1C` gave HTT ATP protect -117% and HttQ103 aggreg -5%.
`O=C1CSC(c2ccc3c(c2)OCO3)N1c1ccc(Oc2ccccc2)cc1` (configuration not stated) gave HTT ATP protect -66%, HttQ103 aggreg inconclusive and PNC assembly inh 0.
For COc1ccccc1N1CCN(C(=O)c2ccc(CSc3ccccc3)cc2)CC1 the results were HttQ103 aggreg 22µM* and PNC assembly inh inconclusive.
For COc1ccccc1N1CCN(C(=O)CN(c2ccccc2OC)S(=O)(=O)c2ccccc2)CC1 the results were HTT ATP protect -8%, HttQ103 aggreg 5µM* and PNC assembly inh 44.
For CC(=O)N(C)C1=C(N2CCOCC2)C(=O)c2ccccc2C1=O the results were HTT ATP protect -122%, HttQ103 aggreg 25µM* and PNC assembly inh inconclusive.
Cc1cccc(OCC(=O)Nc2ccc(S(=O)(=O)N3CCCC3)cc2)c1 was read as HTT ATP protect 5%, HttQ103 aggreg -5% and PNC assembly inh -99*.
`O=C(Nc1nnc(-c2ccccc2SCc2ccccc2F)s1)Nc1ccccc1F` gave HTT ATP protect -36%, HttQ103 aggreg 2% and PNC assembly inh 17.
For O=C(Nc1ccc(Cl)cc1)Nc1cc([N+](=O)[O-])ccc1F the results were HTT ATP protect -4%[10 µM], HttQ103 aggreg 20µM* and PNC assembly inh -13.
Screening CN(c1ccccc1)S(=O)(=O)c1cccc(NC(=O)CSc2ncn[nH]2)c1 returned HTT ATP protect 28%[10 µM], HttQ103 aggreg -17% and PNC assembly inh -16.
For COC(=O)CCCC1=CC2=C(c3ccccc3)C(=O)C(C)(OC(=O)C3CCCC3)C(=O)C2=CN1CC(C)C (configuration not stated) the results were HTT ATP protect 5%[10 µM] and HttQ103 aggreg 2%[9.22 µM].
`CCCn1nnc(NC(=O)c2ccc(Br)cc2)n1` gave HTT ATP protect -15%[0.074 µM], HttQ103 aggreg 13% and PNC assembly inh inconclusive.
`COC(=O)C1=C(C)NC(C)=C(C(=O)OC)C1c1ccc(NC(C)=O)cc1` gave HTT ATP protect -24%[0.074 µM], HttQ103 aggreg 3.2µM* and PNC assembly inh inconclusive.
Cc1cc(C)n(Cc2ccc(Cl)nc2)n1 was read as HTT ATP protect 33%[10 µM] and HttQ103 aggreg -12%.
CN(C)c1ccnc2sc(C(=O)c3ccc(Br)cc3)c(N)c12 was read as HTT ATP protect -40% and HttQ103 aggreg 6%.
`O=C(NCc1ccccc1)C(c1cccs1)N(C(=O)c1csnn1)C1CC1` (configuration not stated) gave HTT ATP protect -8%, HttQ103 aggreg -14% and PNC assembly inh -10.
For O=S(=O)(c1cccs1)N1CN(C2CCCC2)c2nc3ccccc3nc21 the results were HTT ATP protect -5%[10 µM] and HttQ103 aggreg 19%[9.22 µM].
Screening Cc1c(NC(=O)C(C)Sc2ccc3ccccc3n2)c(=O)n(-c2ccccc2)n1C (configuration not stated) returned HTT ATP protect 4%, HttQ103 aggreg 18% and PNC assembly inh 12.
Cc1cc(C)n(-c2nnc3n2N=C(c2c[nH]c4ccccc24)CS3)n1 was read as HTT ATP protect 6%[10 µM], HttQ103 aggreg -7% and PNC assembly inh -12.
For N#C/C(=C(/O)c1ccc(C(=O)c2ccccc2)cc1)c1nc2ccccc2[nH]1 the results were HTT ATP protect 3%[10 µM] and HttQ103 aggreg 6%[9.22 µM].
`Cc1ccc(Nc2nnc(C(C)(C)C)c(=O)n2N)cc1` gave HTT ATP protect 5%[10 µM], HttQ103 aggreg -7% and PNC assembly inh -6.
Screening COC(=O)N1CCC[C@@]2(CCN(C(c3ccccc3)c3ccccc3)C2)C1 returned HTT ATP protect -7%.
For CCC1(C)N([O-])C(C)=C(c2ccccc2)[N+]1=O (configuration not stated) the results were HTT ATP protect 7%, HttQ103 aggreg -8% and PNC assembly inh -88*.
Cc1nnc(NC(=O)C(C)Oc2ccc3c(C)cc(=O)oc3c2)s1 (configuration not stated) was read as HTT ATP protect 11%, HttQ103 aggreg 3% and PNC assembly inh -107*.
For CCOC(=O)C1=C(N)Oc2c(oc(CO)cc2=O)C1c1ccc(F)cc1 (configuration not stated) the results were HTT ATP protect -10%[10 µM], HttQ103 aggreg 0% and PNC assembly inh -100*.
Screening COc1ccc2nc3oc(C(=O)N4CCCCC4)cc3cc2c1 returned HTT ATP protect -11%[10 µM], HttQ103 aggreg 1% and PNC assembly inh -100*.
Screening CCOc1ccc2cc(S(=O)(=O)N3CCN(C)CC3)ccc2c1 returned HTT ATP protect 21%[10 µM], HttQ103 aggreg 3% and PNC assembly inh -7.
Screening COC(=O)CSc1nnc(CNC(=O)c2ccccc2OC)n1C returned HTT ATP protect -16%, HttQ103 aggreg 13% and PNC assembly inh -88*.
`CC(C)OP(=O)(OC(C)C)C(NC(=O)c1ccccc1)C(N)=O` (configuration not stated) gave HTT ATP protect -13%[10 µM] and HttQ103 aggreg -15%[9.22 µM].
`CC(C)CCNC(=O)C12CN(Cc3ccccc3)CC1C(c1ccc([N+](=O)[O-])cc1)=NO2` (configuration not stated) gave HTT ATP protect -15%[10 µM], HttQ103 aggreg 3% and PNC assembly inh inconclusive.
